The panel holds about 83,000 compounds, 20% with a hit somewhere; the sample as a whole holds those more often.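 For each line, cells grew in 96-well plates with the test compound present at a single concentration for 48 hours.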 Unmarked numbers belong to inactive results. The source made the active and inactive calls. The calls were made as follows: active = growth percent below 10; inactive = the rest.
Legend:
Test in all cases: NCI-60 one-dose screen, 48 h (100 = growth as untreated, 0 = no growth, -100 = all killed)
SR leukemia = conditions: 10 µM unless noted
RPMI-8226 leukemia = conditions: 10 µM unless noted
OVCAR-8 ovarian = conditions: 10 µM unless noted
OVCAR-5 ovarian = conditions: 10 µM unless noted
OVCAR-4 ovarian = conditions: 10 µM unless noted
SK-OV-3 ovarian = conditions: 10 µM unless noted
IGROV1 ovarian = conditions: 10 µM unless noted
OVCAR-3 ovarian = conditions: 10 µM unless noted
NCI/ADR-RES ovarian = conditions: 10 µM unless noted
T-47D breast = conditions: 10 µM unless noted
BT-549 breast = conditions: 10 µM unless noted
MDA-MB-435 melanoma = conditions: 10 µM unless noted
SW-620 colon = conditions: 10 µM unless noted
MCF7 breast = conditions: 10 µM unless noted
HCT-116 colon = conditions: 10 µM unless noted
HCC-2998 colon = conditions: 10 µM
KM12 colon = conditions: 10 µM unless noted

| Compound | growth (SR leukemia) | growth (RPMI-8226 leukemia) | growth (OVCAR-8 ovarian) | growth (OVCAR-5 ovarian) | growth (OVCAR-4 ovarian) | growth (SK-OV-3 ovarian) | growth (IGROV1 ovarian) | growth (OVCAR-3 ovarian) | growth (NCI/ADR-RES ovarian) | growth (T-47D breast) | growth (BT-549 breast) | growth (MDA-MB-435 melanoma) | growth (SW-620 colon) | growth (MCF7 breast) | growth (HCT-116 colon) | growth (HCC-2998 colon) | growth (KM12 colon) |
| --- | --- | --- | --- | --- | --- | --- | --- | --- | --- | --- | --- | --- | --- | --- | --- | --- | --- |
| C=CC(=O)Nc1cc2c(Nc3ccc(F)c(Cl)c3)ncnc2cc1C#CC(C)(C)N1CCN(C)CC1 | -14.2% (active) | -34.2% (active) | -73.5% (active) | -95.5% (active) | -96.2% (active) | -96.6% (active) | -73.9% (active) | -96.7% (active) | -52.2% (active) | -81.5% (active) | -94% (active) | -98.1% (active) | -78% (active) | -65.2% (active) | -92.6% (active) | -81.5% (active) | -90.2% (active) |
| C[C@]12O[C@H](C[C@]1(O)CO)n1c3ccccc3c3c4c(c5c6ccccc6n2c5c31)CNC4=O | -14.4% (active) | -41.3% (active) | -32.5% (active) | 4.92% (active) | -23% (active) | -46.3% (active) | -26.3% (active) | 0.931% (active) | -38.1% (active) | -24.4% (active) | -68.5% (active) | -80.1% (active) | 3.8% (active) | -55.2% (active) | 0.7% (active) | -49.6% (active) | -18.5% (active) |
| Cc1cn(-c2cc(NC(=O)c3ccc(C)c(Nc4nccc(-c5cccnc5)n4)c3)cc(C(F)(F)F)c2)cn1 | 8.24% (active) | 37.9% | 42.6% | 57% | 51.8% | 119% | -44.4% (active) | 92.6% | 31.6% | 45.6% | 24.2% | -11.9% (active) | 60% | 12.8% | 42.6% | 63.8% | 30% |
| NC1(C(=O)N[C@@H](CCO)c2ccc(Cl)cc2)CCN(c2ncnc3[nH]ccc23)CC1 | 23.7% | 80% | 76.4% | 51.6% | 64.9% | -6.71% (active) | 3.26% (active) | 61.3% | 90.7% | 11.7% | -9.59% (active) | 26.3% | 62.7% | 27.4% | 45.7% | 46.8% | 5.76% (active) |
| CNS(=O)(=O)Nc1nccc(Cc2c(C)c3ccc(Oc4ncccn4)cc3oc2=O)c1F | 58.3% | 55.3% | 63.2% | 20.4% | 55% | 53.3% | 28.7% | 76.2% | 70.6% | 60.1% | 68.6% | 37.1% | 29% | 79.2% | 19.2% | 1.07% (active) | 26.1% |
| CC(C)C1CCC(C)C(C2(C#N)C(N)=NC(N)=C2C#N)C1=O (configuration not stated) | 102% | 89% | 106% | 103% | 90.8% | 107% | 94.4% | 98% | 97.1% | 83.6% | 98.8% | 101% | 102% | 92.6% | 99.2% | 95.8% | 92.9% |
| COc1cc2ncnc3c2cc1OCCCCCN(C)Cc1ccc(Br)cc1N3 | 21.6% | 64.1% | 41.9% | 50.1% | 42% | -4.09% (active) | -8.59% (active) | 46.9% | 46.7% | 4.78% (active) | 60.6% | 72.3% | 47.7% | 56.9% | 33.2% | 68% | 58.9% |
| Cc1cnc(Nc2ccc(OCCN3CCCC3)cc2)nc1Nc1cccc(S(=O)(=O)NC(C)(C)C)c1 | -11.4% (active) | -33.8% (active) | 3.89% (active) | 7.41% (active) | 26.3% | -86.8% (active) | -11.8% (active) | 28.2% | 30.5% | 12.5% | -0.344% (active) | 13.5% | -21.3% (active) | 0.924% (active) | 1.03% (active) | -25.9% (active) | 5.75% (active) |
| CO[C@H]1C[C@@H]2CC[C@@H](C)[C@@](O)(O2)C(=O)C(=O)N2CCCC[C@H]2C(=O)O[C@H]([C@H](C)C[C@@H]2CC[C@@H](OC(=O)C(C)(CO)CO)[C@H](OC)C2)CC(=O)[C@H](C)/C=C(\C)[C@@H](O)[C@@H](OC)C(=O)[C@H](C)C[C@H](C)\C=C/C=C/C=C/1C | 3.69% (active) | 11.4% | 22.3% | 47.1% | 28.2% | 20.4% | 11.4% | 33.5% | 45.9% | -6.15% (active) | 0.892% (active) | 33.1% | 42.7% | 5.53% (active) | 23.8% | 41.6% | 34.1% |
| Cc1[nH]c(/C=C2\C(=O)Nc3ccc(F)cc32)c(C)c1C(=O)NC[C@H](O)CN1CCOCC1 | -2.38% (active) | 49.4% | 42.6% | 15.1% | 50.6% | 3.3% (active) | 19.6% | 70.3% | 64.7% | 59.5% | 37.8% | 18.6% | 11.8% | 38.4% | 10.7% | 41% | 5.33% (active) |
| CC(=O)C(C(C)=O)C(c1ccccc1)C(C(C)=O)C(C)=O | 105% | 98.7% | 96.5% | 102% | 87.1% | 95.4% | 104% | 116% | 94.5% | 102% | 105% | 104% | 110% | 90.2% | 91.3% | 106% | 110% |
| O=C(Nc1cn[nH]c1-c1nc2ccc(CN3CCOCC3)cc2[nH]1)NC1CC1 | -11.9% (active) | 108% | 28.7% | 22.5% | 78.5% | -5.97% (active) | 9.49% (active) | 11.7% | 76.3% | 36.7% | 2.57% (active) | 35.9% | 11.5% | 10.4% | 3.94% (active) | 41.8% | 6.92% (active) |
| COc1ccc(Nc2ncccc2NC(=O)c2cn(Cc3cccc(Oc4ccccc4)c3)nn2)cc1 | 74.2% | 86% | 87.5% | 105% | 78.7% | 103% | 98.8% | 92% | 76.6% | 79.1% | 93.6% | 77.8% | 106% | 89.9% | 92.4% | 115% | 84.8% |
| C#Cc1cccc(Nc2ncnc3cc4c(cc23)OCCOCCOCCO4)c1 | 53.5% | 70% | 53.9% | 60.4% | 63.2% | -17% (active) | 15.2% | 40.9% | 58.5% | 33% | 50.3% | 24.6% | 84.7% | 56.1% | 64.7% | 97.9% | 53% |
| O=c1[nH]ccc2c(S(=O)(=O)N3CCCNCC3)cccc12 | 83.3% | 106% | 90.4% | 62.9% | 89.5% | -0.289% (active) | 31.2% | 60.7% | 75.4% | 37.7% | 61.3% | 88% | 91.1% | 85.9% | 81.5% | 92.2% | 93.3% |
| COC(=O)Nc1nc2ccc(C(=O)c3ccc(N(C)C4COC4)cc3)cc2[nH]1 | 14.4% | 22.5% | 11% | 52.4% | 57.2% | 6.93% (active) | 28.5% | 31.9% | 12% | 57.5% | 9.02% (active) | -25.5% (active) | 28.5% | 16.3% | 7.08% (active) | 11% | 15.7% |
